Values without a mark were called inactive. Activity calls are given as the source filed them. No stated cut-off is given here; in the data, active means inhibition above about 50%; inactive means the rest.

The test deals with Prolyl endopeptidase-like (Mus musculus) (UniProt Q8C167). The test is described as follows: mouse PREPL enzyme inhibition by screening hits – biochemical, gel-based competitive ABPP, fluorescence, HTS hits, PREPL inhibitor project (AID 624481). The following applies: purified mouse PREPL, at 20 µM, active compounds read high.
Prolyl endopeptidase-like (Mus musculus), sequence (Q8C167 whole entry, looked up): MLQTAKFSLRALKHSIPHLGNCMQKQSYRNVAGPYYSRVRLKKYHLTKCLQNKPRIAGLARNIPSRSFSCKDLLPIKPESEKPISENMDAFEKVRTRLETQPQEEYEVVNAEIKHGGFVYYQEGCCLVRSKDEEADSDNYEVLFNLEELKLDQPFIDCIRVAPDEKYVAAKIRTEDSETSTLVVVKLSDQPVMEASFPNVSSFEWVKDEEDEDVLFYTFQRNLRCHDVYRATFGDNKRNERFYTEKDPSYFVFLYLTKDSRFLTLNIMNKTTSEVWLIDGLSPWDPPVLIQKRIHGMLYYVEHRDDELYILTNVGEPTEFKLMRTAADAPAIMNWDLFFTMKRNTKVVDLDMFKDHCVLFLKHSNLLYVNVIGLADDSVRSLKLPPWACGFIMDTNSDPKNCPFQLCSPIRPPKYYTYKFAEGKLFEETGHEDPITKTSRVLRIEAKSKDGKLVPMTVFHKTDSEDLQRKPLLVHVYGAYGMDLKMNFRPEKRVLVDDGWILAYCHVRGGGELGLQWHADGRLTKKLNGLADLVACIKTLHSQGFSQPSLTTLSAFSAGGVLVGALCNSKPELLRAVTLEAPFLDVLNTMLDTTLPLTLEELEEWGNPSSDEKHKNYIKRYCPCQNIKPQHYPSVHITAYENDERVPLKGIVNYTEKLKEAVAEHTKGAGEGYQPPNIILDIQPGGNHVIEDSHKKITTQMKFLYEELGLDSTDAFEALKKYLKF
For the compound `CCc1ccc(OCC(=O)Nc2ccc(N3CCN(C(=O)c4ccccc4)CC3)cc2)cc1`, the inhibition is -73%.
The value for `O=C(C1=C[C@@H](c2ccc(Br)cc2)C[C@@H](OCCCCO)O1)N1CCN(Cc2ccc3c(c2)OCO3)CC1` was -47%; that for `COc1ccc(OCC(=O)NNc2c3ccccc3nc3ccccc23)cc1` was -2%; that for `Oc1ccccc1-[n+]1c(-c2ccccc2)cc(-c2ccccc2)cc1-c1ccccc1` was -30%.
As to `c1ccc(N2CCN(c3nc(NCc4ccco4)c4ccccc4n3)CC2)cc1`, the inhibition is 94% (active).
Next, `Clc1ccc(-c2csc(=Nc3cccnc3)n2CCCn2ccnc2)cc1Cl`: -41%; `CNC(=S)N1N=C(c2ccc(C)cc2)CC1c1ccc(N(C)C)cc1` (configuration not stated): -85%; `COc1cc(NC(=O)CN2CCN(c3ccccc3F)CC2)c(C)cc1[N+](=O)[O-]`: -92%.
The value for `c1cncc(N=c2scc(-c3cccc4ccccc34)n2CCCn2ccnc2)c1` was -95%; that for `CCCCCN=C(N)NN=Cc1c[nH]c2ccc(OC)cc12` was -11%; that for `CCC(=O)c1ccc2c(c1)N(CCCN(C)C)c1ccccc1S2` was 9%.
Consider `O=C(C1=C[C@@H](c2ccc(C(F)(F)F)cc2)C[C@@H](OCc2ccc(CO)cc2)O1)N1CCN(Cc2ccccc2)CC1`, for which the inhibition is -76%.
The value for `CCC[C@@H](CN1CCC[C@H]1CN1C(N)=NC[C@H]1C(C)C)N1C[C@@H](Cc2ccccc2)N(CCCC2CCCC2)C1=N` was -46%; that for `COc1ccccc1-[n+]1c(C)cc(/C=C2\Sc3ccccc3N2C)cc1C` was -27%; that for `CCOc1ccc(Nc2nc(NCC3CCCO3)c3ccccc3n2)cc1` (configuration not stated) was 12%.
The value for `CCc1ccc(Nc2n[n+](-c3ccccc3)c(-c3ccc(N(CC)CC)cc3)s2)cc1` was -100%; that for `COc1ccc2nc(C)cc(NN=Cc3cccc(OC)c3O)c2c1` was -23%.
Next, `Cc1ccc(OCC(=O)Nc2ccc(N3CCN(C(=O)c4ccco4)CC3)cc2)c(C)c1`: -7%.
`C#CCOCCOCCOCCNc1nc(N2CCN(C(=O)CCCCCCCCCCNC(=O)[C@H](CCCCN)n3cc(CCO)nn3)CC2)nc(N2CCN(C(=O)CCCCCCCCCCNC(=O)[C@H](CCCCN)n3cc(C[C@@H](C)CC)nn3)CC2)n1`: the inhibition was -141%.
For `CN1CCN(C(=O)C2=C[C@@H](c3ccc4c(c3)OCO4)C[C@@H](OCc3ccc(CO)cc3)O2)CC1`, the inhibition was -46%.
On to `COc1ccc(NC(=O)N2CCN(c3ccc([N+](=O)[O-])cc3)CC2)cc1OC`, for which the inhibition is -40%.
Next, `CN(C)c1ccc(C(CNC(=O)c2ccccc2)c2c[nH]c3ccccc23)cc1` (configuration not stated): 13%.
The value for `C#CCOCCOCCOCCNc1nc(N2CCN(C(=O)C(Cc3ccc(O)cc3)n3cc(C(N)CC(C)C)nn3)CC2)nc(N2CCN(C(=O)C(Cc3cc4ccccc4[nH]3)n3cc(C(N)Cc4ccc(O)cc4)nn3)CC2)n1` (configuration not stated) was -100%; that for `COc1ccc(N2CCN(c3ccc4nnc(CCC(=O)Nc5ccc(C)cc5)n4n3)CC2)cc1` was -20%; that for `Cc1cc(C)c2nc(C)cc(NN=Cc3ccc(O)cc3)c2c1` was -1%.
On to `C#CCOCCOCCOCCNc1nc(N2CCN(C(=O)CCCCCCCCCCNC(=O)Cn3cc(CCCCCN)nn3)CC2)nc(N2CCN(C(=O)CCCCCCCCCCNC(=O)[C@H](CO)n3cc(CCCCCN)nn3)CC2)n1`, for which the inhibition was -38%.
Turning to `C#CCOCCOCCOCCNc1nc(N2CCN(C(=O)[C@H]([C@@H](C)CC)n3cc([C@@H](N)Cc4ccc(O)cc4)nn3)CC2)nc(N2CCN(C(=O)[C@H](Cc3cc4ccccc4[nH]3)n3cc([C@@H](N)CC(C)C)nn3)CC2)n1`, the inhibition is -105%.
Next, `CN(C)c1ccc(NC(=O)Cn2cc3c(n2)CCCC3)cc1`: -22%; `COc1cc2[nH]c3c(N4CCN(c5ccccn5)CC4)ncnc3c2cc1OC`: 1%; `NC(=O)[C@@H]1CCCNc2c(I)cc([N+](=O)[O-])cc2C(=O)N[C@@H](CCCN=C(N)N)C(=O)N[C@@H](CCCN=C(N)N)C(=O)N1`: -77%.
Next, `CN1CCN(c2ccc(NC(=O)COc3ccc(Cl)cc3Cl)cc2)CC1`: -13%.
With `CN1CCN(C(=O)C2=C[C@@H](c3ccc(C(F)(F)F)cc3)C[C@@H](OCc3ccc(CO)cc3)O2)CC1`, the inhibition was -83%.

As a reminder, the inhibition is the drop in the measured response relative to a control, in per cent.

The record behind these values is PubChem BioAssay AID624481 (The Scripps Research Institute Molecular Screening Center, 2012).
